Source: PubChem (several laboratories)
hcDAF-12 act: H. contortus DAF-12 activation, primary screen | activation, % at 6.8 µM | 370,000 tested, 1.4% active | HEK293 hcDAF-12 lit1-tk-luc reporter, luminescence; 0% DMSO, 100% Δ7-dafachronic acid;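 active = activation above the mean of all tested compounds plus 3 SD, cut at about 5.5% in these data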;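 also: 100% = response to 3 µM Δ7-dafachronic acid high control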
APP 5'UTR act: APP 5'UTR luciferase reporter activation. SH-SY5Y APP 5'UTR luciferase reporter, luminescence; zero percent = DMSO vehicle wells. activation, % at 2 µM. 190,000 tested, 1% active. AID 1276;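 active = activation above a set limit, based on mean plus 3 SD of controls, cut at about 140% in these data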
hgDAF12 agonist: activates the H. glycines DAF-12 receptor ligand-binding domain | HEK293 GAL4-hgDAF12 UAS-luciferase reporter, agonist luminescence; normalized to butyrate control | 370,000 tested, 1.8% active | activation, % at 6.8 µM;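 active = activation above a cutoff set at the mean of all screened compounds plus 3 SD, cut at about 10% in these data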;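 also: 0% = DMSO wells and 100% = sodium butyrate wells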
ssDAF-12 act: S. stercoralis DAF-12 activation, primary screen. HEK293 ssDAF-12/GRIP1 lit1-tk-luc reporter, luminescence; % of 3 µM dafachronic acid response. activation, % at 6.8 µM. 370,000 tested, 1% active;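 active = activation above the mean over all tested compounds plus 3 SD, cut at about 0.9% in these data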;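 also: 0% = DMSO-only wells and 100% = 3 µM delta7-dafachronic acid wells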
NF-kB neuron act: NF-kB expression increase, human neuronal cells; 190,000 tested, 1.6% active; NF-kB reporter expression; stronger effect = higher value; AID 1239; fold change at 12.5 µM; in the data active = fold change above about 3.3
Numbers without * were called inactive. Most compounds without a hit are left out; they make up all but 3.4% or so of the library.

How did O=S(=O)(c1ccccc1)N1CCN(CC2CC3C=CC2C3)CC1 (stereo not drawn) do in these assays?
hcDAF-12 act: -1; APP 5'UTR act: 10; hgDAF12 agonist: -1; ssDAF-12 act: -2; NF-kB neuron act: 0.98

What do the screens show for `COc1ccccc1C(=O)Nc1ccncc1`?
hcDAF-12 act: -4; hgDAF12 agonist: -2; ssDAF-12 act: -2

How did Cc1cccc(C(=O)N2CCCCCC2)c1 do in these assays?
hcDAF-12 act: 0; APP 5'UTR act: -9; hgDAF12 agonist: -1; ssDAF-12 act: -1; NF-kB neuron act: 1.1

Results for O=C(NC1CCCCN(Cc2cccc(C(F)(F)F)c2)C1=O)c1ccc(COc2ccccc2)cc1 (stereo not drawn) ?
hcDAF-12 act: -5; hgDAF12 agonist: -4; ssDAF-12 act: -3

Results for COC(=O)[C@]12C[C@H](CC(=O)NCc3cccc4ccccc34)C(=O)N(Cc3cccc4ccccc34)C1=C[C@H](C(C)C)O[C@@H]2C1CC1 ?
hcDAF-12 act: -2; hgDAF12 agonist: 1; ssDAF-12 act: -1

What do the screens show for `CN(C)CCCN1C(=O)c2oc3ccc(F)cc3c(=O)c2C1c1cccnc1` (stereo not drawn)?
hcDAF-12 act: 0; APP 5'UTR act: 2; hgDAF12 agonist: 11*; ssDAF-12 act: 0; NF-kB neuron act: 0.95

Results for Cc1ccccc1C(=O)Nc1ccnn1C1CCN(Cc2c(C)n(C)c3ccccc23)CC1 ?
hcDAF-12 act: 6.1*; hgDAF12 agonist: 0; ssDAF-12 act: -1

Results for Cc1cc(-c2c(C)[nH]n(-c3ccccc3)c2=O)n[nH]1 ?
hcDAF-12 act: 5.8*; APP 5'UTR act: 17; hgDAF12 agonist: 8; ssDAF-12 act: 0; NF-kB neuron act: 0.92

What do the screens show for `O=C(NC1CCCC1)c1cc2c(ccc3ccccc32)o1`?
hcDAF-12 act: 5; APP 5'UTR act: 10; hgDAF12 agonist: 11*; ssDAF-12 act: 0; NF-kB neuron act: 3.4*

How did Cc1cccc(-n2ncc3c(NCc4ccc5c(c4)OCO5)ncnc32)c1 do in these assays?
hcDAF-12 act: 0; APP 5'UTR act: 12; hgDAF12 agonist: 0; ssDAF-12 act: -1; NF-kB neuron act: 1.2

What do the screens show for `C=CCN1[C@H](C)COc2cccc(N3CCSCC3)c2S1(=O)=O`?
hcDAF-12 act: -1; hgDAF12 agonist: 2; ssDAF-12 act: 0

What do the screens show for `Cn1c2ccccc2c2cc(C(=O)NNC(=O)CCl)sc21`?
hcDAF-12 act: 6.2*; APP 5'UTR act: 7; hgDAF12 agonist: -2; ssDAF-12 act: -1; NF-kB neuron act: 2

How did Cc1ncc(C)c2c([N+](=O)[O-])cccc12 do in these assays?
hcDAF-12 act: -1; hgDAF12 agonist: -2; ssDAF-12 act: -2

How did CC(=O)Oc1ccc(-c2csc(Nc3ccc(Cl)cn3)n2)cc1 do in these assays?
hcDAF-12 act: -2; hgDAF12 agonist: 3; ssDAF-12 act: -1

How did CCc1cccc(N=c2c([N+](=O)[O-])nn(-c3ccc(Cl)cc3)n2O)c1 do in these assays?
hcDAF-12 act: -1; APP 5'UTR act: 10; hgDAF12 agonist: 0; ssDAF-12 act: -2; NF-kB neuron act: 4.9*

What do the screens show for `C=CC[C@@H](CC(=O)N(CCO)Cc1ccccc1)C(=O)N[C@@H](C)COC(=O)[C@@H](CC=C)Cc1ccc(F)cc1`?
hcDAF-12 act: -3; hgDAF12 agonist: -4; ssDAF-12 act: -2

What do the screens show for `Cc1cc(C(=O)Nc2ccc(Br)cc2)cs1`?
hcDAF-12 act: 5.6*; hgDAF12 agonist: 9; ssDAF-12 act: 0

How did COc1ccc(/C=C/S(=O)(=O)NCc2ccccc2)c(CNC(=O)OC(C)(C)C)c1 do in these assays?
hcDAF-12 act: -1; hgDAF12 agonist: -1; ssDAF-12 act: -2

What do the screens show for `COCCCNC(=O)c1ccc(Cn2c(=O)c3ccccc3n(Cc3ccc(Br)cc3)c2=O)cc1`?
hcDAF-12 act: 0; hgDAF12 agonist: 3; ssDAF-12 act: -1

How did Cc1cc(NS(=O)(=O)c2ccc(NC(=O)CSc3nnc(-c4cnccn4)n3-c3ccccc3)cc2)nc(C)n1 do in these assays?
hcDAF-12 act: -1; hgDAF12 agonist: 1; ssDAF-12 act: -1

Results for Cc1ccc(C(=O)Nc2nnc(C3CCCCC3)s2)o1 ?
hcDAF-12 act: 3; APP 5'UTR act: 113; hgDAF12 agonist: 10; ssDAF-12 act: 1; NF-kB neuron act: 3.8*

Results for Cn1c(/N=C/c2c(O)ccc3ccccc23)nc2ccccc21 ?
hcDAF-12 act: 0; APP 5'UTR act: -8; hgDAF12 agonist: -3; ssDAF-12 act: 1.3*; NF-kB neuron act: 0.59

Results for O=C(CNC(=O)c1ccco1)Nc1cccc(Cl)c1 ?
hcDAF-12 act: 5.8*; hgDAF12 agonist: 1; ssDAF-12 act: 0

Results for Cc1ccc(Cl)cc1NC1=C/C(=N\S(=O)(=O)c2cccs2)c2ccccc2C1=O ?
hcDAF-12 act: 2; APP 5'UTR act: -23; hgDAF12 agonist: -3; ssDAF-12 act: 1.0*; NF-kB neuron act: 0.08

Results for Cc1cnc(C=O)c2cccc([N+](=O)[O-])c12 ?
hcDAF-12 act: 5.9*; hgDAF12 agonist: 0; ssDAF-12 act: 0

How did Cc1noc(C)c1COc1ccc(C(=O)Nc2ncccc2O)cc1 do in these assays?
hcDAF-12 act: -1; hgDAF12 agonist: 11*; ssDAF-12 act: -1

Results for CCN1CCN(c2nc3c(C)cccn3c(=O)c2/C=C(\C#N)S(=O)(=O)c2ccccc2)CC1 ?
hcDAF-12 act: 0; APP 5'UTR act: 14; hgDAF12 agonist: 3; ssDAF-12 act: -1; NF-kB neuron act: 1.1

What do the screens show for `CCCC(=O)NC(=S)c1c(C)n(C)n(-c2ccccc2)c1=O`?
hcDAF-12 act: 5.8*; APP 5'UTR act: -1; hgDAF12 agonist: -2; ssDAF-12 act: 0; NF-kB neuron act: 0.99

What do the screens show for `Cc1cccc(NC(=O)c2csnn2)n1`?
hcDAF-12 act: 1; APP 5'UTR act: -18; hgDAF12 agonist: -3; ssDAF-12 act: -1; NF-kB neuron act: 13*

Results for O=C(OC12CCCN(C1)/C(=C/c1ccccc1)C2)c1ccc(Cl)cc1 (stereo not drawn) ?
hcDAF-12 act: -1; hgDAF12 agonist: 1; ssDAF-12 act: -1

Results for CC(C)(C)c1ccc(/C=C/C(=O)N2CCCCC2)cc1 ?
hcDAF-12 act: 3; APP 5'UTR act: 110; hgDAF12 agonist: 11*; ssDAF-12 act: 0; NF-kB neuron act: 4.4*

Results for O=C(C=Cc1cccs1)c1cccs1 ?
hcDAF-12 act: -1; hgDAF12 agonist: 5; ssDAF-12 act: 0

How did O=C(NN(c1ccccc1)c1ccccc1)c1ccc([N+](=O)[O-])o1 do in these assays?
hcDAF-12 act: -1; APP 5'UTR act: 18; hgDAF12 agonist: 0; ssDAF-12 act: -1; NF-kB neuron act: 3.5*

How did CN(C)c1ccc(NC(=O)CN2CCc3ccccc3C2)cc1 do in these assays?
hcDAF-12 act: 5.7*; hgDAF12 agonist: 5; ssDAF-12 act: 0

What do the screens show for `O=C1NC(=O)C(=Cc2ccc(Cl)c(Cl)c2)S1`?
hcDAF-12 act: 2; hgDAF12 agonist: 4; ssDAF-12 act: -1

Results for CCN1CCN(c2ccc(NC(=O)c3ccccc3F)cc2Cl)CC1 ?
hcDAF-12 act: 1; APP 5'UTR act: 75; hgDAF12 agonist: 10; ssDAF-12 act: 0; NF-kB neuron act: 2.4
